Compound activity: PubChem BioAssay, National Center for Advancing Translational Sciences (NCATS)
In the library only some 19% were active in any assay of this set; here they are far more common.
IL1B secr inh: blocks inflammasome-driven IL-1 beta release; THP-1 LPS/ATP IL-1B secretion, AlphaLISA, 16 h; active compounds read low; activity change, % at 57.5 µM; 360,000 tested, 4.7% active; AID 743279; in the data active = activity change below about -50%; inconclusive = mostly about -30% to -49%
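THP-1 cells pretreated 1 hr with compounds (up to 57.5 uM final), then stimulated with LPS (250 ng/mL final) plus ATP (1.25 mM final); secreted IL-1B measured by AlphaLISA after 16 hr, decreased signal indicating inhibition.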
ELG1 DNA repair: ELG1-dependent DNA repair inhibition; AID 504467; 330,000 tested, 2.3% active; Potency, µM (top dose mostly 46.1 µM), for inactives: at the highest dose activity change, negative = inhibition, usual class: inhibitors; HEK293T ELG1-luciferase reporter, luminescence, 16 h; DNA damage induced by 5-fluorouridine; also: potency is read from the fitted curve at half-maximal effect; nearly all actives have a fitted effect of over 55% in size
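Cells (2,000 per well) received 5-fluorouridine plus test compound or DMSO and were incubated 16 hr at 37 °C, 5% CO2. Luciferase activity was read by luminescence 30 min after ONE-Glo addition; signal suppression marked inhibition of damage-induced ELG1 function.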
HT1080-NT tox: kills 2HG-producing HT-1080-NT fibrosarcoma cells | HT-1080-NT fibrosarcoma viability, CellTiter-Glo ATP luminescence, 48 h | Potency, µM (highest dose often 46.1 µM), for inactives: at the top dose activity, negative = less viability, actives largely listed as cytotoxic | 360,000 tested, 1.6% active | AID 686970;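 also: NT is the 2HG producing partner of a matched IDH1 knockdown line; potency is read from the fitted curve at half-maximal effect; 0% = DMSO-treated cells and -100% = media-only wells without cells; nearly all actives have a fitted effect of over 55% in size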
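HT-1080-NT fibrosarcoma cells (2HG-overproducing), 750 cells/well in RPMI with 5% FBS, dosed after 2 h and incubated 48 h at 37C. CellTiter-Glo luminescence normalized to DMSO and no-cell wells; concentration-response curves fitted and classed.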
TDP1 cell CPT: DT40-hTDP1 cell growth loss with CPT; chicken DT40 Tdp1-/-;hTDP1 cells + 20 nM CPT, ATP luminescence, 48 h; Potency, µM (series often up to 46.2 µM), for inactives: top-dose activity change, negative = growth inhibition, hits mostly inhibitors; 420,000 tested, 12% active; also: potency is read from the fitted curve at half-maximal effect; nearly all actives have a fitted effect of over 55% in size
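Cell growth measured by CellTiter-Glo luminescence after a minimum 48 h, 37 C compound exposure with 20 nM CPT in Tdp1-knockout DT40 cells stably expressing hTDP1, seeded 400/well; qHTS titration format.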
TDP1 cell noCPT: qHTS for Inhibitors of human tyrosyl-DNA phosphodiesterase 1 (TDP1): qHTS in cells in absence of CPT. DT40 Tdp1-/- hTDP1 cells, no CPT, ATP luminescence, 48 h. Potency, µM (top dose mostly 46.2 µM), without a hit: at the top dose activity change, negative = growth inhibition, hits mostly inhibitors. 420,000 tested, 15% active. AID 686978, 2013; also: potency is read from the fitted curve at half-maximal effect; nearly all actives have a fitted effect of over 55% in size
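Chicken DT40 Tdp1-/- cells complemented with human TDP1, screened without camptothecin (DMSO vehicle only), 400 cells/well. Compounds pin-transferred, cells incubated at 37 °C for at least 48 hr. Growth read as ATP-dependent luminescence (CellTiter-Glo, 30 min at RT).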
HT1080 IDH1KD tx: toxicity to HT-1080 IDH1 knockdown cells (counter line). HT-1080 IDH1 knockdown viability, ATP luminescence, 48 h. AID 686971. 360,000 tested, 2% active. Potency, µM (doses to about 46.1 µM), inactives show top-dose activity, negative = toxicity, actives largely listed as cytotoxic;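 also: potency is read from the fitted curve at half-maximal effect; 0% = DMSO wells and -100% = cell-free medium wells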
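HT-1080-IDH1KD cells (IDH1 knocked down), 750/well in RPMI with 5% FBS, treated with compound 48 h at 37 degrees C. Viability by CellTiter-Glo luminescence, normalised to DMSO and no-cell wells; concentration-response curves classed.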
An asterisk follows results filed as active; u = inconclusive; x = not tested or not shown; ! = not confirmed by another sample. Unless noted, calls follow the shape of the dose curve; as a rule, active = well fitted curve in the direction sought with a large enough effect; inconclusive = small, poorly fitted or top-dose-only effect, or another doubt; inactive = no such curve, though single readings can be large; an effect the other way counts as inactive or inconclusive. Unless noted, % is scaled to controls: 0 for no effect and ±100 for the full control effect.

SMILES | IL1B secr inh | ELG1 DNA repair | HT1080-NT tox | TDP1 cell CPT | TDP1 cell noCPT | HT1080 IDH1KD tx
Cc1cccc(N(CC(=O)NCCSCc2cccc(Cl)c2)S(=O)(=O)c2ccccc2)c1C | x | x | x | u | 20.6µM* | x
CC(=O)n1c(-c2ccccc2)c(-c2ccccc2)n(C)c1=O | -3.5 | x | -10.1% | -25.9% | u | -6.8%
COc1ccc(C(=O)NCc2ccc(C)cc2)cc1S(=O)(=O)N1CCOCC1 | -21.0 | x | -3.7% | -10.8% | 0.4% | 1.0%
COc1ccc(CCN(C)C2CCCN(S(=O)(=O)c3ccccc3)C2)cc1OC (stereo unspecified) | 9.5 | -7.1% | 2.0% | -24.7% | 1.6% | 0.7%
CCOC(=O)c1sc(NC(=O)c2c(C)nn(Cc3ccccc3)c2C)cc1C | -20.2 | u | u | 16.4µM* | u | u
COC(=O)[C@]12CCCCC=C1N(Cc1ccc(Cl)cc1Cl)C(=O)[C@H](CC(=O)N1CCOCC1)C2 | -17.2 | x | -15.1% | u | u | -7.2%
Nc1ccc(O)cc1C(=O)OCC(=O)c1ccc(C2CCCCC2)cc1 | -93.6* | u | -14.8% | u | 20.6µM* | u
CCCNC(=O)C1(C)CCCN(Cc2cccs2)C1 (stereo unspecified) | 2.5 | x | 4.7% | -3.3% | -14.1% | 0.0%
CCCCN1CCC(CCC(=O)c2cc(Cl)c(N)cc2OC)CC1 | x | x | x | u | 26.6µM*! | x
CCc1cc(=O)n2c([nH]c3ccccc32)c1C#N | 17.9 | 16.3% | -12.2% | u | u | -2.1%
Cc1ccc(C)c(OCCC(=O)OCC(=O)Nc2ccc(Cl)cn2)c1 | 43.3 | 8.9% | 7.7% | -4.8% | -9.5% | 9.1%
NNC(=O)c1[nH]c2ccc(Br)cc2c1-c1ccccc1 | 14.3 | u | 9.2µM* | u | 23.1µM* | 14.6µM*
CCOc1ccc(S(=O)(=O)NCC(=O)OCc2nnc(-c3ccccc3)o2)cc1 | 4.4 | 16.0% | 3.0% | -13.1% | -24.3% | 6.6%
O=C(NCCCN1CCOCC1)c1cc(-c2ccc(Cl)c(Cl)c2)on1 | -12.2 | 1.6% | -5.7% | u | 16.4µM* | 1.7%
COc1ccc(/C=C2\SC(=S)N(CCC(=O)Nc3cccc(C(=O)O)c3)C2=O)cc1 | -2.3 | 17.6% | 13.6% | 14.9% | -17.3% | 4.8%
O=C(CCCCCn1c(=S)[nH]c2ccc(N3CCOCC3)cc2c1=O)NC1CCN(Cc2ccccc2)CC1 | -19.2 | u | u | 16.4µM* | 23.1µM* | u
Cc1ccc(S(=O)(=O)N2CCN(c3nc(C)nc4sc(C)c(C)c34)CC2)cc1 | x | 3.4% | x | x | x | x
COCCn1c(CN2CCN(c3cccc(Cl)c3)CC2)nc2c1c(=O)n(C)c(=O)n2C | 47.8 | 14.6µM* | -3.9% | 8.2µM* | 13µM* | -5.1%
Cc1ccc(OCC(=O)NCC(=O)OCc2cc(=O)n3nc(CC(C)C)sc3n2)cc1 | x | x | x | -24.0% | -19.6% | x
Cc1ccc(NC(=O)c2nc[nH]c2C(=O)NCCCCCCNC(=O)c2[nH]cnc2C(=O)Nc2ccc(C)cc2)cc1 | u | u | 3.0% | u | u | 8.6%
COc1ccccc1N1CCN(C(=O)c2ccc(S(=O)(=O)N3CCCCCC3)cc2)CC1 | -9.2 | 14.6µM* | -10.2% | u | u | -11.4%
